From PubChem
A selection follows.
aSyn UTR act: Activators working through SNCA 5'UTR binding (MLPCN); alpha-synuclein 5'UTR reporter, activators screen; activity score, % (tested at 7.5 µM), hits read low; 7.1% of 300,000 active; AID 1814; in the data active = activity score below about -60%
Numbers stand for hits; . = inactive.

SMILES | aSyn UTR act
O=C(COCc1cc(-c2ccc3c(c2)OCO3)on1)N1CCCCC1 | -90
O=C(NC(=S)Nc1cccc2[nH]ncc12)c1ccccc1 | -176
O=C(/C=C/c1ccco1)Nc1nc(-c2ccccc2)cs1 | -250
O=C(COc1ccccc1F)N/N=C1\CCCc2ccccc21 | -161.7
O=C(Nc1ccc2oc(-c3ccccc3)nc2c1)c1ccco1 | -156
Nc1cc(-c2ccc(Br)cc2)nn1Cc1ccccc1 | -196
O=C(N/N=C/c1cccs1)c1[nH]ncc1Br | -95
O=[N+]([O-])c1ccc(/C=N/Nc2nc3ccccc3o2)cc1 | -186.4
Cc1cc(NC(=O)c2ccc(Cl)cc2Cl)no1 | -185
O=C(CSc1nc2ccccc2o1)Nc1ccc(N2CCOCC2)cc1 | -147
O=C(N/N=C1\C(=O)c2cccc3cccc1c23)c1ccc(O)cc1 | -137
CC(C)N(C(C)C)S(=O)(=O)c1ccc(N2CCc3ccccc3C2)nc1 | -150
O=c1c(Cl)c(N2CCCCC2)cnn1-c1nc2ccccc2[nH]1 | .
c1ccc2[nH]c(-c3cscn3)nc2c1 | -99
CC(C)c1ccc(NC(=O)COc2ccc(F)cc2C(=O)c2cnn(-c3ccccc3)c2)cc1 | -114.7
CCC(=O)n1nc(-c2ccc(Cl)cc2)nc1SC | -104
Cc1ccc(/C=C/C(=O)c2ccc(N3CCOCC3)cc2)s1 | -133
CC(C)(O)C#Cc1ccc(C(=O)Nc2ccc3c(c2)OCO3)s1 | -143.4
Cc1ccc2nc(NC(=O)c3ccc4ncsc4c3)sc2c1 | -145
O=C(Nc1cccc(Cl)c1)N1CCc2ccccc2C1 | -185
COc1ccccc1NC(=S)NCc1ccccn1 | -80
CC(C)c1ccc(NC(=O)[C@H](Cc2c[nH]c3ccccc23)NC(=O)[C@@H]2Cc3ccccc3CN2)cc1 | .
O=C(NCc1ccccc1)c1noc2c1CCCCC2 | -133.0
COc1cc(/C=C2\COC/C(=C\c3ccc(O)c(OC)c3)C2=O)ccc1O | .
Cc1cccc(Nc2nc(-c3ccc4c(c3)OCCO4)cs2)c1 | -203
SMILES | aSyn UTR act
CC(C)(C)CC(=O)Nc1cccc(-c2cn3cccnc3n2)c1 | -107.2
CC(C)CCn1nc(C(=O)Nc2nc3c(s2)CCCC3)c2ccccc2c1=O | .
CCSc1nnc(NC(=O)Nc2cccc(C)c2)s1 | -143
Cc1ccc(OCCOc2ccc(Br)cc2)c([N+](=O)[O-])n1 | -182
Oc1ccccc1OCc1nc2ccccc2s1 | -113.4
COc1cc2c(cc1NC(=O)COC(=O)[C@@H](NS(=O)(=O)c1cccc(Cl)c1)C(C)C)oc1ccccc12 | -103
O=C(c1cc(COc2ccc(F)cc2Cl)on1)N1CCCCCC1 | -116
O=C(Oc1ccc2c(c1)OCO2)c1ccc(F)cc1Cl | -176
COC(=O)Nc1nc2c(s1)CCCC2 | -86.8
Cc1c(C(=O)Nc2ccccc2F)cnn1-c1ccccc1 | -163
CC(C)Cc1ccc(/C=C/C(=O)NC2CC2)cc1 | -108.4
CCCCCOc1ccc(C(=O)CCN2CCOCC2)cc1 | -72
Cc1ccc(-c2noc(CN3CCC(C(N)=O)CC3)n2)cc1 | -86.0
O=C(NCCCc1ccccc1)c1ccc([N+](=O)[O-])cc1Cl | -83
COc1ccc(C2c3ccc4ccccc4c3Oc3ncn(CCCN(C)C)c(=N)c32)cc1 (stereo not drawn) | .
O=C(Nc1cccc(O)c1)c1ccc(NC(=O)C2CCCO2)cc1 (stereo not drawn) | -98
COCCNC(=O)/C(C#N)=C/c1ccc(OCc2ccccc2)cc1 | -140.7
CCOC(=O)c1cnc(SCC(=O)c2ccccc2)nc1N | -141.2
CC1CCN(c2ccc(NC(=O)c3cccnc3Cl)cc2)CC1 | -69
COc1cccc(/C=N/Nc2nnc3c(n2)[nH]c2ccccc23)c1OC | -84
COc1cc(/C=C2/C(=N)N3C(c4ccccc4)=CSC3=NC2=O)ccc1OCC(=O)O | -68
C/[N+]([O-])=C/c1c(OCc2ccccc2)ccc2ccccc12 | -91
CC(C)CC(=O)NC(=S)NNC(=O)c1ccc(NC(=O)C2CCCCC2)cc1 | .
CC1(C)NC(=O)N(CCCOc2ccc(Br)cc2Cl)C1=O | -148.1
Cc1ccc2oc(-c3cccc(NC(=O)Cn4cnc5c(=O)n(C)c(=O)n(C)c54)c3)nc2c1 | -118.7
SMILES | aSyn UTR act
COc1ccc(NC(=O)Nc2ccc(F)cc2)cn1 | -65
CCCc1nc(-c2ccc(-c3ccc(F)cc3)cc2)no1 | -145
O=C(NNC(=S)Nc1cccc(Cl)c1)c1ccccc1 | -104
Cc1ccc(Nc2nc(C)cs2)cc1 | -125
Cc1cc2nc(-c3cccnc3SCC(=O)NC3CC3)[nH]c2cc1C | -115
CCCCCCOC(=O)c1ccc(OC(=O)c2cccnc2)cc1 | -101
CN=c1scc(-c2ccco2)n1/N=C/c1ccc(O)c(O)c1 | -242
COCCn1c(-c2ccccc2)cnc1N | -82.7
O=C(c1ccccc1)c1ccc2nc(-c3ccc(NC(=O)c4ccccc4F)cc3)[nH]c2c1 | -101
Cc1ccc(-c2cc(N)n[nH]2)cc1 | -73
CC(=O)Cn1ncc(N2CCCCC2)c(Cl)c1=O | -80
